The panel holds about 83,000 compounds, 20% with a hit somewhere; the sample as a whole holds those more often.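 The test compound was applied at a single concentration to cells in 96-well plates for 48 hours, and percent growth was recorded.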 Values without a mark were called inactive. Activity calls are given as the source filed them. How the source made its calls: active means growth percent below 10; inactive means the rest.

Test systems include NCI-H23 lung; NCI-H226 lung; NCI-H322M lung; HOP-62 NSCLC; NCI-H460 lung; HOP-92 NSCLC; A549/ATCC NSCLC; 786-0 renal; COLO 205 colon; NCI-H522 lung.
Common to all, as to test: NCI-60 one-dose screen, 48 h (100 = growth as untreated, 0 = no growth, -100 = all killed)
What all share (conditions): 10 µM unless noted

With `COc1cccc2c1C(=O)c1c(O)c3c(c(O)c1C2=O)C[C@@](O)(C(=O)CO)C[C@@H]3OC1C[C@H](N)[C@H](O)[C@H](C)O1` (some centres not stated), the growth is -33.5% (active) in the assay with NCI-H23 lung; -40.5% (active) in the assay on NCI-H226 lung; -2.94% (active) in the assay on NCI-H322M lung; -29.2% (active) with HOP-62 NSCLC; 0.418% (active) in the assay with NCI-H460 lung; -26.2% (active) in the assay with HOP-92 NSCLC. Besides, the growth is 8.81% (active) with A549/ATCC NSCLC, 6.46% (active) in the assay on 786-0 renal and -81.6% (active) in the assay on COLO 205 colon.

For the molecule `Cc1ccc2[nH]cc(-c3nc(-c4cn(C)c5ncccc45)cs3)c2c1`, the growth is 74.7% in the assay on NCI-H23 lung; 74.2% in the assay on NCI-H226 lung; 101% with NCI-H322M lung; 105% in the assay on HOP-62 NSCLC; 91.4% with NCI-H460 lung; 74.6% with HOP-92 NSCLC. Besides, the growth was 75.5% in the assay on A549/ATCC NSCLC, 91.3% in the assay on 786-0 renal and 97.9% with COLO 205 colon.

For `O=C1c2ccccc2NC(c2cn(-c3ccccc3)nc2-c2cccnc2)N1Cc1ccccc1` (configuration not stated), the growth in the assay with NCI-H23 lung is 92.3%; in the assay with NCI-H226 lung, 109%; in the assay with NCI-H322M lung, 93%; in the assay with HOP-62 NSCLC, 111%; in the assay with NCI-H460 lung, 108%; in the assay with HOP-92 NSCLC it was 93.4%. For the same molecule, the growth in the assay with A549/ATCC NSCLC was 102%; in the assay with 786-0 renal, 89.9%; with COLO 205 colon, 121%.

As to `CC(C)(C)c1[nH]nc2c1C(c1cc3ccccc3[nH]c1=O)Nc1cc(C(=O)OCc3ccccc3)ccc1N2` (configuration not stated), the growth in the assay with NCI-H23 lung was 69%; in the assay on NCI-H226 lung, 74.8%; in the assay with NCI-H322M lung it was 63%; in the assay with HOP-62 NSCLC it was 65.1%; with NCI-H460 lung, 19.4%; with HOP-92 NSCLC, 87.7%. Also, the growth in the assay on NCI-H522 lung was 74.6%; in the assay on A549/ATCC NSCLC, 41.6%; in the assay on 786-0 renal, 49.4%; in the assay on COLO 205 colon, 84.3%.

As to `CN(C)c1ccc(N)c2ccccc12`, the growth in the assay with NCI-H23 lung is -79.6% (active); in the assay with NCI-H226 lung, 47%; with NCI-H322M lung, 58.7%; in the assay with HOP-62 NSCLC, 74.1%; in the assay on NCI-H460 lung, 52.5%; with HOP-92 NSCLC, 105%. Further, the growth in the assay with A549/ATCC NSCLC was 49.5%; with 786-0 renal it was 87.1%; in the assay with COLO 205 colon, 19.6%.

Take `CC(=O)Oc1ccccc1C(=O)/C=C/c1cccc([N+](=O)[O-])c1`: the growth is 87.9% with NCI-H23 lung; 94.2% in the assay with NCI-H226 lung; 99.2% in the assay on NCI-H322M lung; 99.2% in the assay with HOP-62 NSCLC; 82.5% in the assay on NCI-H460 lung; 69.8% in the assay with HOP-92 NSCLC. Moreover, the results for the growth with A549/ATCC NSCLC, with 786-0 renal and in the assay with COLO 205 colon were 95.6%, 81.6% and 86.7%, respectively.

`CC(c1ccccc1)N1C(=O)C(C2SC(=S)N(C(C)c3ccccc3)C2=O)SC1=S` (configuration not stated): the growth with NCI-H23 lung is 96.1%; in the assay on NCI-H226 lung it was 99.9%; in the assay with NCI-H322M lung, 93.1%; in the assay with HOP-62 NSCLC, 97.5%; with NCI-H460 lung it was 82.5%; in the assay on HOP-92 NSCLC, 83.7%. For the same molecule, the growth in the assay on A549/ATCC NSCLC was 82.3%; with 786-0 renal it was 96.2%; with COLO 205 colon, 85.7%.

Consider `COc1ccc(/C=C/C(=O)NCC(C)O)cc1` (configuration not stated), for which the growth in the assay with NCI-H23 lung is 93.5%; with NCI-H226 lung it was 91.5%; in the assay on NCI-H322M lung, 94.5%; in the assay on HOP-62 NSCLC, 89.1%; with NCI-H460 lung it was 101%; with HOP-92 NSCLC it was 101%. Also, the growth is 83.2% with A549/ATCC NSCLC, 100% with 786-0 renal and 104% in the assay with COLO 205 colon.

Turning to `CCCCC[C@H]1C/C=C2/C(=O)C=C[C@@H]2C/C=C\CCCC(=O)O[C@@H](CCCCC)C/C=C2/C(=O)C=C[C@@H]2C/C=C\CCCC(=O)O1`, the growth in the assay with NCI-H23 lung was -72.7% (active); in the assay on NCI-H226 lung it was -61.2% (active); with NCI-H322M lung it was -85.7% (active); in the assay with HOP-62 NSCLC, -74.4% (active); in the assay with NCI-H460 lung it was -54.7% (active); in the assay with HOP-92 NSCLC, -68.8% (active). For the same molecule, the growth with A549/ATCC NSCLC is -43.5% (active); in the assay with 786-0 renal, -86.8% (active); with COLO 205 colon it was -81.7% (active).

Turning to `CCCCC[C@H]1CC=C2C(=O)C(Cl)=C[C@@H]2CC=CCCCC(=O)O[C@@H](CCCCC)CC=C2C(=O)C(Cl)=C[C@@H]2CC=CCCCC(=O)O[C@@H](CCCCC)CC=C2C(=O)C(Cl)=C[C@@H]2CC=CCCCC(=O)O1`, the growth in the assay on NCI-H23 lung is 58.4% [8 µM]; in the assay on NCI-H226 lung it was 115% [8 µM]; with NCI-H322M lung, 96.2% [8 µM]; in the assay with HOP-62 NSCLC, 89.8% [8 µM]; with NCI-H460 lung, 91% [8 µM]; in the assay on HOP-92 NSCLC it was 130% [8 µM]. Also, the growth with A549/ATCC NSCLC was 90.6% [8 µM]; in the assay with 786-0 renal, 103% [8 µM]; in the assay with COLO 205 colon, 70.8% [8 µM].

As for `COc1cc(OC)c2c(c1)c1nc3cc(C)c(C)cc3nc1n2CCN(C)C`, the growth with NCI-H23 lung is 91.3%; in the assay with NCI-H226 lung, 90.5%; in the assay on NCI-H322M lung it was 87.1%; in the assay with HOP-62 NSCLC it was 79.4%; with NCI-H460 lung it was 84.8%; in the assay on HOP-92 NSCLC, 81.7%. Moreover, the values for the growth in the assay with A549/ATCC NSCLC and with 786-0 renal were 80.4% and 83.9%, respectively.

On to `O=C(O)c1cccc2c1C(=O)N(c1ccc3c(c1)Cc1ccccc1-3)C2=O`, for which the growth in the assay with NCI-H23 lung was 122%; in the assay with NCI-H226 lung it was 111%; in the assay on NCI-H322M lung, 111%; in the assay on HOP-62 NSCLC, 112%; in the assay on NCI-H460 lung, 117%; with HOP-92 NSCLC it was 109%. Moreover, the growth was 98.6% in the assay with A549/ATCC NSCLC and 107% in the assay on 786-0 renal.

As to `CC1(C)C(=O)/C(=C\c2ccco2)C[C@]2(C)[C@H]3CC[C@@H]4[C@@H](C(=O)/C=C/c5ccco5)CC[C@@]4(C)[C@]3(C)CC[C@@H]12`, the growth is 92.8% with NCI-H23 lung; 103% in the assay on NCI-H226 lung; 105% with NCI-H322M lung; 83.2% with HOP-62 NSCLC; 98.7% in the assay with NCI-H460 lung; 17.6% with HOP-92 NSCLC. For the same molecule, the growth was 92.4% in the assay with NCI-H522 lung, 96.9% in the assay on A549/ATCC NSCLC, 119% in the assay with 786-0 renal and -80.2% (active) in the assay with COLO 205 colon.
